Several values for one entry are separate records, joined by “and”; a condition that tells them apart may be missing. Equal entries are not always repeated. Results filed as inconclusive are left out. Some compounds were tested as several samples or in several runs, with calls that do not always agree. Activity calls are given as the source filed them. Calls follow the shape of the dose curve; as a rule, active = well fitted inhibition curve with a large enough effect; inconclusive = small, poorly fitted or top-dose-only effect; inactive = flat fitted curve, though single readings scatter.
What was measured:
CRL-7250 = normal cell line; assay: Cytotoxic Profiling of Annotated Libraries Using Quantitative High-Throughput Screening (AID 1296008); settings: Five cell lines viability, CellTiter-Glo ATP luminescence, 48-72 h; max response: active compounds read low; also: potency is read from the fitted curve at half-maximal effect; as to max response: % is scaled to controls: 0 for no effect and ±100 for the full control effect
Summary of the method: (§1)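 Cells exposed to compounds for 48 or 72 hr at 37 degrees Celsius. Viability read as ATP-coupled luminescence with CellTiter-Glo after 10 min at room temperature.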

HaCat [1] = assay: as above; settings: Five cell lines viability, CellTiter-Glo ATP luminescence, 48-72 h; max response: active compounds read low
Summary of the method: as §1

KB-3-1 = assay: as above; settings: Five cell lines viability, CellTiter-Glo ATP luminescence, 48-72 h; max response: active compounds read low
Summary of the method: as §1

HACAT [2] = assay: qHTS assay to identify novel small-molecules to repurpose for Merkel cell carcinoma treatment (AID 1296009); settings: MCC and control cell lines, CellTiter-Glo viability, 72 h; at 44.8 µM (top of the series) unless noted; also: potency is read from the fitted curve at half-maximal effect
Summary of the method: (§2)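 Cells were incubated with compound for 72 hr at 37 degree celsius before CellTiter-Glo addition. Luminescence was normalized with no-cell wells as full cytotoxicity and DMSO as baseline.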

MCC-13 = assay: as above; settings: MCC and control cell lines, CellTiter-Glo viability, 72 h; series mostly up to 46 µM
Summary of the method: as §2

MCC-26 = assay: as above; settings: MCC and control cell lines, CellTiter-Glo viability, 72 h; series mostly up to 46 µM
Summary of the method: as §2

MKL-1 = assay: as above; settings: MCC and control cell lines, CellTiter-Glo viability, 72 h; series mostly up to 46 µM
Summary of the method: as §2

HEK293 = assay: Cytotoxic Profiling of Annotated Libraries Using Quantitative High-Throughput Screening (AID 1296008); settings: Five cell lines viability, CellTiter-Glo ATP luminescence, 48-72 h; max response: active compounds read low; also: potency is read from the fitted curve at half-maximal effect; as to max response: % is scaled to controls: 0 for no effect and ±100 for the full control effect
Summary of the method: as §1

MKL-2 = assay: qHTS assay to identify novel small-molecules to repurpose for Merkel cell carcinoma treatment (AID 1296009); settings: MCC and control cell lines, CellTiter-Glo viability, 72 h; series mostly up to 46 µM; also: potency is read from the fitted curve at half-maximal effect
Summary of the method: as §2

NIH3T3 = assay: Cytotoxic Profiling of Annotated Libraries Using Quantitative High-Throughput Screening (AID 1296008); settings: Five cell lines viability, CellTiter-Glo ATP luminescence, 48-72 h; max response: active compounds read low; also: potency is read from the fitted curve at half-maximal effect; as to max response: % is scaled to controls: 0 for no effect and ±100 for the full control effect
Summary of the method: as §1

PAD = assay: qHTS profiling for inhibitors of Plasmodium falciparum proliferation (AID 504749);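 also: 0% = DMSO vehicle and full inhibition = artemisinin control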; settings: P. falciparum in erythrocytes, SYBR Green DNA, 72 h; series mostly up to 28.7 µM
Summary of the method: (§3)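 Readout was DNA-dye fluorescence from lysed cultures, ex 485/em 535 nm. Parasitized red cells had grown 72 h with compound; data scaled between 0.29 uM artemisinin and DMSO wells and corrected using vehicle-only plates.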

PC15 = assay: as above; settings: P. falciparum in erythrocytes, SYBR Green DNA, 72 h; series mostly up to 28.7 µM
Summary of the method: as §3

PC26 = assay: as above; settings: P. falciparum in erythrocytes, SYBR Green DNA, 72 h; series mostly up to 28.7 µM
Summary of the method: as §3

PC49 = assay: as above; settings: P. falciparum in erythrocytes, SYBR Green DNA, 72 h; series mostly up to 28.7 µM
Summary of the method: as §3

SC27B = assay: as above; settings: P. falciparum in erythrocytes, SYBR Green DNA, 72 h; series mostly up to 28.7 µM
Summary of the method: as §3

TAB109 = assay: as above; settings: P. falciparum in erythrocytes, SYBR Green DNA, 72 h; series mostly up to 28.7 µM
Summary of the method: as §3

TAB113 = assay: as above; settings: P. falciparum in erythrocytes, SYBR Green DNA, 72 h; series mostly up to 28.7 µM
Summary of the method: as §3

TAB165 = assay: as above; settings: P. falciparum in erythrocytes, SYBR Green DNA, 72 h; series mostly up to 28.7 µM
Summary of the method: as §3

W2 = assay: as above; settings: P. falciparum in erythrocytes, SYBR Green DNA, 72 h; series mostly up to 28.7 µM
Summary of the method: as §3

HEK293T = assay: qHTS assay to identify novel small-molecules to repurpose for Merkel cell carcinoma treatment (AID 1296009); settings: MCC and control cell lines, CellTiter-Glo viability, 72 h; at 44.8 µM (top of the series); also: potency is read from the fitted curve at half-maximal effect
Summary of the method: as §2
Also: nearly all actives have a fitted effect of over 60% in size.

COc1ccc2cc(-c3nc(-c4ccc(S(C)=O)cc4)[nH]c3-c3ccncc3)ccc2c1 (stereo not given)
inactive: max response (CRL-7250) -4.22% | outcome (CRL-7250) | max response (HaCat [1]) -7.74% | outcome (HaCat [1]) | max response (KB-3-1) 4.38% | outcome (HACAT [2]) | Potency (MCC-13) | Potency (MCC-26) | Potency (MKL-1)

CC[C@]1(O)C[C@@H]2CN(CCc3c([nH]c4ccccc34)[C@@](C(=O)OC)(c3cc4c(cc3OC)N(C)[C@H]3[C@@](O)(C(=O)OC)[C@H](OC(C)=O)[C@]5(CC)C=CCN6CC[C@]43[C@@H]65)C2)C1
active: Potency (CRL-7250) 266 nM | Potency (HEK293) 66.8 nM and 84.1 nM and 46.1 nM | Potency (KB-3-1) 2.91 µM and 18.4 nM | Potency (MCC-13) 119 nM and 1.19 µM | Potency (MKL-1) 75 nM and 168 nM | Potency (MKL-2) 75 nM and 150 nM
inactive: max response (HaCat [1]) 0.756% | outcome (HaCat [1]) | outcome (HACAT [2])

CC(C)n1nc(-c2ccc3oc(N)nc3c2)c2c(N)ncnc21
active: Potency (CRL-7250) 1 nM and 58 nM | Potency (HEK293) 1.7 nM and 82 nM | Potency (HaCat [1]) 3260 nM | Potency (KB-3-1) 7.4 nM and 116 nM

O=C(O)CCc1nc(-c2ccccc2)c(-c2ccccc2)o1
inactive: max response (CRL-7250) -11.7% and 0.986% | max response (HEK293) -15.1% and -1.16% | max response (HaCat [1]) -18.5% | outcome (HaCat [1]) | max response (KB-3-1) -6.48% | outcome (KB-3-1) | max response (NIH3T3) 3.82% | outcome (NIH3T3) | outcome (HACAT [2]) | Potency (MCC-13) | Potency (MCC-26) | Potency (MKL-1)

COC(=O)[C@@H]1[C@H]2C[C@H]3c4[nH]c5ccccc5c4CCN3C[C@@H]2CC[C@@H]1O
inactive: outcome (CRL-7250) | max response (HEK293) -10.9% and -9.65% | max response (HaCat [1]) 0.769% | outcome (HaCat [1]) | max response (KB-3-1) -4.37% and 9.99% | outcome (HACAT [2]) | Potency (MCC-13) | Potency (MCC-26) | Potency (MKL-1) | Potency (MKL-2)

NC(=O)c1ccc2nc(-c3ccc(Oc4ccc(Cl)cc4)cc3)[nH]c2c1
inactive: max response (CRL-7250) -25.5% | outcome (CRL-7250) | max response (HaCat [1]) -0.499% | outcome (HaCat [1]) | max response (NIH3T3) -2.72% and -4.33% | outcome (HACAT [2]) | Potency (MCC-13) | Potency (MCC-26) | Potency (MKL-1)

O=C(NC1CCOCC1)c1ccc(-c2cc(-c3cn[nH]c3-c3ccccn3)ccn2)cc1
inactive: max response (CRL-7250) -5.17% | outcome (CRL-7250) | max response (HEK293) -15.5% | max response (HaCat [1]) 2.12% | outcome (HaCat [1]) | max response (KB-3-1) -6.4% and 1.2% | outcome (HACAT [2]) | Potency (MCC-13) | Potency (MCC-26) | Potency (MKL-1) | Potency (MKL-2)

O=C(O)c1cc(-c2ccccc2)nc2ccccc12
inactive: outcome (PAD) | outcome (PC15) | Potency (PC26) | outcome (PC49) | Potency (SC27B) | outcome (TAB109) | Potency (TAB113) | Potency (TAB165) | Potency (W2) | max response (CRL-7250) -0.325% and 3.3% and 1.79% | max response (HEK293) -6.89% | outcome (HEK293) | max response (HaCat [1]) -15.6% | outcome (HaCat [1]) | max response (KB-3-1) -3.95% and -19% and 4.62% | max response (NIH3T3) 0.25% and -0.385% | outcome (NIH3T3) | outcome (HACAT [2]) | outcome (HEK293T) | Potency (MCC-13) | Potency (MCC-26) | Potency (MKL-1) | Potency (MKL-2)

COc1cc2ncnc(-n3nc(-c4ccccn4)nc3N)c2cc1OC
inactive: max response (CRL-7250) -12.8% | outcome (HEK293) | outcome (HaCat [1]) | outcome (KB-3-1) | max response (NIH3T3) 0.54% and -22.1% | outcome (HACAT [2]) | outcome (HEK293T) | Potency (MCC-13) | Potency (MCC-26) | Potency (MKL-1) | Potency (MKL-2)
active: Potency (CRL-7250) 3550 nM | Potency (HaCat [1]) 3170 nM

CCCNC(=O)NS(=O)(=O)c1ccc(Cl)cc1
inactive: outcome (PAD) | outcome (PC15) | Potency (PC26) | outcome (PC49) | Potency (SC27B) | outcome (TAB109) | Potency (TAB113) | Potency (TAB165) | Potency (W2) | max response (CRL-7250) -0.307% | outcome (CRL-7250) | max response (HEK293) -0.916% | outcome (HEK293) | max response (HaCat [1]) -1.01% | outcome (HaCat [1]) | max response (KB-3-1) -1.87% and 8.57% | outcome (NIH3T3) | outcome (HACAT [2]) | outcome (HEK293T) | Potency (MCC-13) | Potency (MKL-1) | Potency (MKL-2)

CCOc1ccc(Nc2nc(-c3c(C)nc4ccccn34)cs2)cc1
inactive: max response (HaCat [1]) 3.42% | outcome (HaCat [1]) | outcome (HACAT [2])
active: Potency (CRL-7250) 146 nM | Potency (HEK293) 46.1 nM | Potency (KB-3-1) 33.2 nM and 32.6 nM | Potency (NIH3T3) 5.3 nM and 73.1 nM | Potency (MCC-13) 37.2 nM | Potency (MCC-26) 52.6 nM

Cc1ccccc1C(C(=O)NC1CCCCC1)N(C(=O)Cn1ccnc1C)c1cccc(F)c1 (stereo not given)
inactive: max response (CRL-7250) -5.16% | outcome (CRL-7250) | max response (HEK293) -0.939% | outcome (HaCat [1]) | max response (KB-3-1) 1.35% and 1.14% | max response (NIH3T3) -2.46% and -16.9% | outcome (HACAT [2]) | Potency (MCC-13) | Potency (MCC-26) | Potency (MKL-1) | Potency (MKL-2)

Cc1ccc(Nc2cc(-c3cccc(N4C(=O)c5ccccc5C4=O)c3)ncn2)cc1NS(C)(=O)=O
inactive: outcome (CRL-7250) | max response (HEK293) -21.5% | outcome (HaCat [1]) | max response (KB-3-1) 6.32% | outcome (KB-3-1) | max response (NIH3T3) -7.13% | outcome (NIH3T3) | outcome (HACAT [2]) | Potency (MCC-13) | Potency (MCC-26) | Potency (MKL-1) | Potency (MKL-2)

CS(=O)c1ccc(-c2nc(-c3ccc(F)cc3)c(-c3ccncc3)[nH]2)cc1 (stereo not given)
active: Potency (CRL-7250) 19100 nM | Potency (HEK293) 8550 nM
inactive: outcome (CRL-7250) | outcome (HEK293) | max response (HaCat [1]) 2.48% | outcome (KB-3-1) | outcome (HEK293T) | Potency (MCC-13) | Potency (MCC-26) | Potency (MKL-1) | Potency (MKL-2)

From PubChem BioAssay (NCATS)
